According to PubChem BioAssay:
Active and inactive are the calls of the source.

Key:
[1] = compounds binding Alexa647 anti-His antibody – biochemical, small-molecule microarray, 635 nm fluorescence, artefact control for SMM control protein annotation, primary screen (AID 1128); settings: higher = more signal;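 note: score merges feature fluorescence with signal-to-noise for each printed compound spot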
[2] = tested on: Human papillomavirus type 1a E7 protein (residues 1-88); assay: HPV1a E7 small-molecule binders, primary screen, biochemical, small-molecule microarray, residues 1-88, 635 nm (AID 1129); settings: small-molecule microarray binding, fluorescence 635 nm; higher = more signal
[3] = target: Focal adhesion kinase 1 (Homo sapiens) (UniProt Q05397); assay: PTK2 protein binding on printed compound slides – biochemical, small-molecule microarray, 635/667 nm fluorescence, BSA, DTT, primary screen (AID 1130); settings: 635 nm fluorescence, higher = more signal;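 note: composite of spot emission at 667 nm and signal to noise over triplicate slides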
Sequence of Focal adhesion kinase 1 (Homo sapiens) (Q05397 whole entry, looked up): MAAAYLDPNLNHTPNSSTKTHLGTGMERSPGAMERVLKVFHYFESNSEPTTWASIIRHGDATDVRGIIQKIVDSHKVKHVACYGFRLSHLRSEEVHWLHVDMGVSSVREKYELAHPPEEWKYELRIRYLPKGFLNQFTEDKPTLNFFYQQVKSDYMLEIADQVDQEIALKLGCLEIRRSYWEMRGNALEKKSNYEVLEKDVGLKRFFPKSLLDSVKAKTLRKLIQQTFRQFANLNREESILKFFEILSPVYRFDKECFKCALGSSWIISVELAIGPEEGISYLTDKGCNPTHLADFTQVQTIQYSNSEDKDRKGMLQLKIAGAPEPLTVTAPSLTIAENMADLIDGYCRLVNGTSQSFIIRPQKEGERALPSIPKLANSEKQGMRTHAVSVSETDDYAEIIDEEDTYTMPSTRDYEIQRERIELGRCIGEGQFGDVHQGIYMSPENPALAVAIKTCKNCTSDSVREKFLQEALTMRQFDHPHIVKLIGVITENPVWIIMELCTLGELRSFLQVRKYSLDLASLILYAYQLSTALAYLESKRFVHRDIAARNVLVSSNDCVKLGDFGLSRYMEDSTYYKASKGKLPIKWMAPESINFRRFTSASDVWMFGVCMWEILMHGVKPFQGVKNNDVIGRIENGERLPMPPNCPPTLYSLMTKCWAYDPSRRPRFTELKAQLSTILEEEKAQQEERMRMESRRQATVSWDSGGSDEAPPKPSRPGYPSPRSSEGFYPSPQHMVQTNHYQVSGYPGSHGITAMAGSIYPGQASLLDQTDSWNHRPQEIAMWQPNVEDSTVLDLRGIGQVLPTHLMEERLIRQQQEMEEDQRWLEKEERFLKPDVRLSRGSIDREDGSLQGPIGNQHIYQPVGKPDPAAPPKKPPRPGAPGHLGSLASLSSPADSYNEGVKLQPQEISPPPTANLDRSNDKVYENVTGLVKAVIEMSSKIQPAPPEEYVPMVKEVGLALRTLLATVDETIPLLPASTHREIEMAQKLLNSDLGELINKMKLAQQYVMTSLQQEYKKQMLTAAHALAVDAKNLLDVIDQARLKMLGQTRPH

[4] = tested on: Fibrinogen (Alexa647-labelled); assay: Alexa647-fibrinogen binding to printed small molecules – biochemical, small-molecule microarray, 635/667 nm fluorescence, artefact control for SMM control-protein annotation, profiling panel (AID 1131); settings: fibrinogen-A647 binding fluorescence, higher = more signal;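 note: z-score merges 667 nm fluorescence with per-spot signal-to-noise over triplicate slides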
[5] = target: Follistatin (Homo sapiens) (UniProt P19883); assay: FST protein binding to printed compounds – biochemical, small-molecule microarray, 635/667 nm fluorescence, primary screen (AID 1132); settings: 635 nm fluorescence, higher = more signal
Sequence of Follistatin (Homo sapiens) (P19883 whole entry, looked up): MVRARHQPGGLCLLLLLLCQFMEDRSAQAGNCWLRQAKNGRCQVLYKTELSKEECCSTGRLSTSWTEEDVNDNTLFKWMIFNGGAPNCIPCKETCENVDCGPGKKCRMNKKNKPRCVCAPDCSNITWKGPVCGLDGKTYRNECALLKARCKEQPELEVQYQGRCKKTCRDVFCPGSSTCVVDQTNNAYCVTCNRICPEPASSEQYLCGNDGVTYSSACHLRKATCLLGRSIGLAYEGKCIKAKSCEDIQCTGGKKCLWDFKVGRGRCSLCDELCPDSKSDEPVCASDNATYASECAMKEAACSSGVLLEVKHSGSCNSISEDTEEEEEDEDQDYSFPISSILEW

[6] = target: Fibroblast growth factor 2 (Homo sapiens) (UniProt P09038); assay: basic fibroblast growth factor binding to printed compounds – biochemical, small-molecule microarray, 635/667 nm fluorescence, primary screen (AID 1133); settings: FGF2, fluorescence 635/667, higher = more signal
Sequence of Fibroblast growth factor 2 (Homo sapiens) (P09038 whole entry, looked up): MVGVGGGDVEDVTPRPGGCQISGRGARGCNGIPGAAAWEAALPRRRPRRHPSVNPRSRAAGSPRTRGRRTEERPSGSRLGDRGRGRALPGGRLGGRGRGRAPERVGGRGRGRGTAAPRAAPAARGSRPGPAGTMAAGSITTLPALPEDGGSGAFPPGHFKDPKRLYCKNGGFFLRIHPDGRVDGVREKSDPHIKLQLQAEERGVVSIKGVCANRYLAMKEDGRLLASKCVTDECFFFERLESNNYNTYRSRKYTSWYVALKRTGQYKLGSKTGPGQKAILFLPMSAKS

[7] = JC-1 mitochondrial potential readout, lung cancer cells – cell-based, A549, JC-1 fluorescence, basal, 24 h, 100 nL, profiling panel (AID 1138); settings: higher = more signal;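 note: A549 lung adenocarcinoma cells under basal conditions with no added stimulus; test concentration not given here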
[8] = tested on: Lefty1; assay: Lefty1 protein binding to printed compounds – biochemical, small-molecule microarray, 635/667 nm fluorescence, primary screen (AID 1139); settings: fluorescence 635/667, higher = more signal
[9] = tested on: wheat germ agglutinin (Triticum aestivum), Alexa647-labelled; assay: Alexa647-WGA lectin binding to printed small molecules – biochemical, small-molecule microarray, 635/667 nm fluorescence, artefact control for SMM control-protein annotation, profiling panel (AID 1140); settings: WGA-A647 binding, 635 nm fluorescence, higher = more signal;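 note: score merges 667 nm feature emission with signal to noise over triplicate slides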
[10] = target: Luciferin 4-monooxygenase (Photinus pyralis) (UniProt P08659); assay: inhibition of purified Photinus pyralis luciferase – biochemical, luminescence, purified enzyme, 2006 set, primary screen (AID 1141); settings: purified firefly luciferase, SteadyGlo luminescence, 30 min; higher = more signal, called active from +8 up or from −8 down;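 note: cell-free assay with purified firefly luciferase at 100 ng per well in PBS; test concentration not given here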
Sequence of Luciferin 4-monooxygenase (Photinus pyralis) (P08659 whole entry, looked up): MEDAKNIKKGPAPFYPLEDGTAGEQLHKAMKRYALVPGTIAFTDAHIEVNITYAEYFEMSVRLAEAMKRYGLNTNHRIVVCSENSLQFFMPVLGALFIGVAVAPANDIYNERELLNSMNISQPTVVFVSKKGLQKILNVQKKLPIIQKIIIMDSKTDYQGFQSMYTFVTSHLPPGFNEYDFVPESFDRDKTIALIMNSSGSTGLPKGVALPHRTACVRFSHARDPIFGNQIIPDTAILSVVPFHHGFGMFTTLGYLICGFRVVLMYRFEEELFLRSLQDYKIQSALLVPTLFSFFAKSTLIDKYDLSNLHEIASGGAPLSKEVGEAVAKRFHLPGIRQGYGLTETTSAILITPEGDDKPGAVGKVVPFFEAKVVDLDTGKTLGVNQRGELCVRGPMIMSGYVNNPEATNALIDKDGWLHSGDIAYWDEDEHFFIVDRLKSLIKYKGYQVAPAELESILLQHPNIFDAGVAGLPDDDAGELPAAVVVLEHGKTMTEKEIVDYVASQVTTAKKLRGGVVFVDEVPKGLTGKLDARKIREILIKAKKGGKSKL

SMILES | composite z-score [1] | composite z-score [2] | composite z-score [3] | composite z-score [4] | composite z-score [5] | composite z-score [6] | z-score [7] | composite z-score [8] | composite z-score [9] | z-score [10]
CCOC(=O)C1=C[C@@H](C(C)(C)C)N(S(=O)(=O)c2ccc(C)cc2)[C@H]1c1cccc2ccccc12 | 1.15 | 0.716 | 0.191 | 0.896 | 0.466 | -0.195 | 2.89 | 0.139 | 0.437 | 0.908 (inactive)
CCCC=C(CCC)[C@@H](NP(=O)(c1ccccc1)c1ccccc1)c1ccc(-c2ccccc2)cc1 | 0.809 | 1.21 | 0.332 | 0.997 | 1.11 | -0.0567 | -2.3 | 0.38 | 1.25 | 2.64 (inactive)
CC(C)NC(=O)[C@@]1(C)c2ccccc2C(=O)N(Cc2ccc(OC(F)(F)F)cc2)[C@H]1c1ccc(CO)cc1 | 0.22 | -0.14 | -0.232 | -0.535 | -0.333 | -0.843 | -0.19 | -1.44 | -0.641 | -0.183 (inactive)
COC(=O)c1c(CC[C@@H](CO)NC(=O)N2CCC[C@H]2Cn2cc(C3(O)CCCCC3)nn2)oc(C(C)=O)c1C(=O)OC | 0.794 | 0.759 | -0.0763 | 0.888 | 0.745 | 1.59 | -0.403 | 1.39 | -0.0239 | 0.97 (inactive)
CC(C)C(O)C1C=CC2C(=O)N(c3ccccc3)C(=O)C2N1Nc1ccccc1 (stereo not given) | 0.331 | 1.29 | 0.463 | 1.05 | 0.986 | -0.11 | 0.0126 | 0.63 | 1.14 | 0.172 (inactive)
O=C1N(Cc2ccccc2)c2ccccc2C[C@]12N=C(c1ccc(OCCCO)cc1)O[C@@H]2c1ccccc1 | 1.1 | 1.03 | 1.7 | 0.529 | 1.1 | 1.36 | -0.911 | 0.492 | 0.186 | -1.74 (inactive)
O=C(Cc1ccccc1)[C@H]1C2C=CCCC(c3ccccc3)=C2CN1Cc1ccccc1 (stereo not given in full) | -0.162 | -0.304 | -0.241 | -0.0983 | 0.436 | 0.869 | 1.77 | -0.519 | -0.394 | -1.06 (inactive)
C=C(COC)C(=O)CC[C@@H](OC(C)=O)c1cccc(OCCO)c1 | 0.0219 | -1.04 | -0.653 | 0.567 | 1.09 | 1.48 | 0.655 | 0.146 | 0.0226 | -1.76 (inactive)
CC(C)NC(=O)[C@@]1(c2ccc([N+](=O)[O-])cc2)CC(=O)N(C2CCCCC2)[C@@H]1c1ccc(CO)cc1 | 2.4 | 1.17 | 0.959 | 0.729 | 1.28 | 0.584 | 0.438 | 1.29 | 0.965 | 1.46 (inactive)
COc1cccc(C)c1NC(=O)O[C@H]1[C@H](OC(=O)Nc2ccccc2-c2ccccc2)[C@H](OC(=O)Nc2ccccc2-c2ccccc2)[C@@H](OC)O[C@@H]1CO | 0.528 | 1.22 | 0.588 | 0.974 | 1.35 | 0.79 | -0.41 | 0.906 | 0.79 | -0.33 (inactive)
Cn1cccc1C(O)C1C=CC2C(=O)N(c3ccccc3)C(=O)C2N1Nc1ccccc1 (stereo not given) | 0.933 | 1.23 | 0.848 | 0.954 | 1.29 | 0.984 | 0.569 | 0.475 | 0.557 | -0.589 (inactive)
CC(=O)N1CC2(CC2)CC1c1ccccc1 (stereo not given) | 0.712 | 0.678 | 0.277 | 0.59 | -0.0582 | 1.6 | 0.033 | -0.46 | 0.251 | 2.49 (inactive)
CC1CC/C=C\[C@H]2OC34C=CCN(C(C)(C)C)C(=O)[C@H]3N(CCCCCO)C(=O)[C@@H]4C2C(=O)O1 (stereo not given in full) | -1.24 | -1.07 | -0.83 | -1.65 | -0.898 | -0.447 | -0.227 | -0.113 | -0.51 | 0.152 (inactive)
Cc1ccccc1C(O)C1C=CC2C(=O)NC(=O)C2N1Nc1ccccn1 (stereo not given) | 0.744 | 0.108 | 0.0312 | 0.693 | -0.145 | -0.227 | 0.0755 | -0.0955 | 0.159 | -0.792 (inactive)
CN1C(=O)C2C=CC(C(O)c3cccn3C)N(Nc3ccc([N+](=O)[O-])cc3[N+](=O)[O-])C2C1=O (stereo not given) | 0.421 | 0.414 | 0.0533 | -0.232 | -0.201 | 0.275 | 0.0408 | -0.583 | 0.408 | 0.679 (inactive)
O=C(NCCN1CCOCC1)[C@@H]1c2ccccc2C(=O)N(C2Cc3ccccc3C2)[C@H]1c1ccc(CO)cc1 | 3.03 | 1.08 | 0.306 | 0.739 | -0.506 | 0.082 | 2.55 | -0.724 | -0.0583 | -1.16 (inactive)
CCCNC(=O)[C@@H]1c2ccccc2C(=O)N(Cc2ccc(OC(F)(F)F)cc2)[C@H]1c1ccc(CO)cc1 | 0.0772 | 0.907 | -0.0662 | 0.368 | 0.887 | 0.908 | 1.93 | -0.0534 | 0.0988 | 0.283 (inactive)
